The values that follow come from PubChem BioAssay (NCATS).

SMILES strings stand for the structures. Values without a mark were called inactive. Results filed as inconclusive are left out. Active and inactive are the calls of the source. Calls come from the whole dose curve; as a rule, active = well fitted curve in the direction sought with a large enough effect; inconclusive = small, poorly fitted or top-dose-only effect, or another doubt; inactive = no such curve, though single readings can be large; an effect the other way counts as inactive or inconclusive.

Test [1] deals with Rap guanine nucleotide exchange factor 3 (Homo sapiens) (UniProt O95398). Kind of test: Confirmatory qHTS for agonist of cAMP-regulated guanine nucleotide exchange factor 3 (EPAC1) (AID 1645881).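 Note: EPAC1 catalysed release of BODIPY-GDP from Rap1B seen as fluorescence loss; nearly all actives have a fitted effect of over 75% in size.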
Test [2] concerns the target Rap guanine nucleotide exchange factor 4 (Homo sapiens) (UniProt Q8WZA2). Kind of test: Confirmatory qHTS for agonist of cAMP-regulated guanine nucleotide exchange factor 4 (EPAC2) (AID 1645884).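 Note: nucleotide exchange releases bodipy-GDP from Rap1 and this lowers its fluorescence; nearly all actives have a fitted effect of over 65% in size.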 On the technique in general: qHTS replaces the single test concentration by a dilution series.
Test [3] has the same target. In words: Confirmatory qHTS for antagonist of cAMP-regulated guanine nucleotide exchange factor 4 (EPAC2) (AID 1645885). Note: nearly all actives have a fitted effect of over 25% in size. Note: potency is the fitted concentration of half-maximal effect.
The target in test [4] is Rap guanine nucleotide exchange factor 3 (Homo sapiens) (UniProt O95398). Kind of test: Counterscreen qHTS for antagonist of cAMP-regulated guanine nucleotide exchange factor 3 (EPAC1) (AID 1645888).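 Note: fluorescence loss as bound BODIPY-GDP is released from Rap1B.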 The gist of the method: (§1)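 Rap1B–BODIPY-GDP (250 nM) with 50 uM GDP; compounds pin-transferred to 9.74 nM–152 uM final (activator) or from 7.32 nM upwards (inhibitor). Fluorescence Ex/Em 480/540 nm read at 5 and 30 min, then after adding cAMP or buffer, at room temperature.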

The target is the same in test [5]. Kind of test: Counterscreen qHTS for agonist of cAMP-regulated guanine nucleotide exchange factor 3 (EPAC1) (AID 1645889). Note: nearly all actives have a fitted effect of over 40% in size. The essentials: as §1
The target in test [6] is Cytochrome P450 3A4 (Homo sapiens) (UniProt P08684). Kind of test: qHTS Assay for Inhibitors and Substrates of Cytochrome P450 3A4 (AID 884). Note: series mostly up to about 57 µM; nearly all actives have a fitted effect of over 50% in size. The essentials: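 20 nM human CYP3A4 with 25 uM Luciferin-PPXE (at KM) in 200 mM KPO4, preincubated 10 min with compound; NADPH regeneration started a 60 min RT reaction. Luciferin detected by luminescence, normalized to 57 uM ketoconazole as full inhibition.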

Test [7] is described as follows: Confirmation and Secondary Assay for Modulators of Hemoglobin Beta Chain Splicing at IVS2 654 locus (AID 910).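 Note: HeLa cells stably carrying EGFP split by mutant beta-globin IVS2-654 intron.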 The gist of the method: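 HeLa cells stably expressing EGFP interrupted by β-globin IVS2-654 intron, seeded overnight in Opti-MEM/2% FCS, then treated 2 days at 37 °C. Restored splicing read as total peak GFP intensity per well by laser scanning cytometry (488 nm excitation, 500–520 nm emission); 500 nM antisense PNA as control.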

A short description of test [8]: Confirmation and Secondary Assay for Modulators of Hemoglobin Beta Chain Splicing at IVS2 705 locus (AID 930).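 Note: HeLa cells stably expressing the EGFP-705 splicing reporter; GFP fluorescence per well restored by corrected splicing of the IVS2-705 intron in EGFP; series mostly up to about 46 µM.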 The essentials:
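Stable HeLa line with EGFP disrupted by mutant beta-globin intron 2 (705). Overnight attachment, then 2 days of compound at 37C, 5% CO2. Signal: peak GFP intensity summed over objects 5-250 µm.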

Test [9] concerns the target Ubiquitin carboxyl-terminal hydrolase 1 (Homo sapiens) (UniProt O94782). In words: Inhibitors of USP1/UAF1: Pilot qHTS (AID 504865).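 Note: rhodamine fluorescence freed from ubiquitin-rhodamine substrate followed over time; top concentration of the series differs between compounds; nearly all actives have a fitted effect of over 35% in size.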 The essentials: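 USP1/UAF1 complex (1nM) preincubated with compound 15 min at room temperature, then Ub-Rho substrate (150nM final) added. Fluorescence read kinetically at 480/540 nm, 6 reads every 60 seconds. Buffer: 50mM HEPES pH 7.8, 0.5mM EDTA, 0.1 mg/ml BSA, 1mM TCEP, 0.01% Tween-20.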

Test [10] addresses Luciferin 4-monooxygenase (Photinus pyralis) (UniProt P08659). Kind of test: Biochemical firefly luciferase enzyme assay for NPC (AID 624030).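 Note: purified P. pyralis luciferase at 10 nM with luciferin and ATP substrate; series mostly up to about 59 µM; nearly all actives have a fitted effect of over 70% in size.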 The gist of the method:
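Purified P. pyralis luciferase at 10 nM in 50 mM Tris Acetate (final), luminescence read within 5 minutes of enzyme addition to compounds. Activity normalised to PTC124 versus DMSO; concentration-response curves classed by r2, magnitude and activity.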

Chain of Rap guanine nucleotide exchange factor 4 (Homo sapiens) (Q8WZA2 whole entry, looked up): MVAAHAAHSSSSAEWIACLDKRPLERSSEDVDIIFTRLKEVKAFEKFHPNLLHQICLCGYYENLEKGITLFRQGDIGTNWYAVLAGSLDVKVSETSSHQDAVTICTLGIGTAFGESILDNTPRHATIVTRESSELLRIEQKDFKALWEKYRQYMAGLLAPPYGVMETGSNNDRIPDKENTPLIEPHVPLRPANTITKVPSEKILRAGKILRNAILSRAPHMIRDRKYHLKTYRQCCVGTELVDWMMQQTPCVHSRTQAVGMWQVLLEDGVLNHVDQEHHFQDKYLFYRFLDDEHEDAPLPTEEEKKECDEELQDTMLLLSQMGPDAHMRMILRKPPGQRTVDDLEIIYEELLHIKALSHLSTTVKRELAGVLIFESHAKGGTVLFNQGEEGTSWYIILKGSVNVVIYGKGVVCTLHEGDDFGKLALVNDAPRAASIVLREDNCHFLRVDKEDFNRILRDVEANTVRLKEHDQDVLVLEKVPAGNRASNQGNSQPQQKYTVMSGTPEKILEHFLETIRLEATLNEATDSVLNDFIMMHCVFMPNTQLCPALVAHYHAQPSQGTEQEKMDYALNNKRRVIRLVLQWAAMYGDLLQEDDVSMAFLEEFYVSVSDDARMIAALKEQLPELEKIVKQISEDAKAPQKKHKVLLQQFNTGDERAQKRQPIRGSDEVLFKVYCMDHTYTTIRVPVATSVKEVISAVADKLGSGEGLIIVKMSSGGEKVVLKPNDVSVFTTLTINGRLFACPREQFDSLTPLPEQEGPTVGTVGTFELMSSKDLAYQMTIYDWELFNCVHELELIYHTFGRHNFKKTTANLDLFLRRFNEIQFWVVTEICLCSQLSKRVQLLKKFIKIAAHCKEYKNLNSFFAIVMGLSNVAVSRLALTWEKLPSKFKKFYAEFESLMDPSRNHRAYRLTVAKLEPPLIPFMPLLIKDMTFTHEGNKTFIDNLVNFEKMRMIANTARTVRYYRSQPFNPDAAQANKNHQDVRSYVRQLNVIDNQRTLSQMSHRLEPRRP
Chain of Rap guanine nucleotide exchange factor 3 (Homo sapiens) (O95398 whole entry, looked up): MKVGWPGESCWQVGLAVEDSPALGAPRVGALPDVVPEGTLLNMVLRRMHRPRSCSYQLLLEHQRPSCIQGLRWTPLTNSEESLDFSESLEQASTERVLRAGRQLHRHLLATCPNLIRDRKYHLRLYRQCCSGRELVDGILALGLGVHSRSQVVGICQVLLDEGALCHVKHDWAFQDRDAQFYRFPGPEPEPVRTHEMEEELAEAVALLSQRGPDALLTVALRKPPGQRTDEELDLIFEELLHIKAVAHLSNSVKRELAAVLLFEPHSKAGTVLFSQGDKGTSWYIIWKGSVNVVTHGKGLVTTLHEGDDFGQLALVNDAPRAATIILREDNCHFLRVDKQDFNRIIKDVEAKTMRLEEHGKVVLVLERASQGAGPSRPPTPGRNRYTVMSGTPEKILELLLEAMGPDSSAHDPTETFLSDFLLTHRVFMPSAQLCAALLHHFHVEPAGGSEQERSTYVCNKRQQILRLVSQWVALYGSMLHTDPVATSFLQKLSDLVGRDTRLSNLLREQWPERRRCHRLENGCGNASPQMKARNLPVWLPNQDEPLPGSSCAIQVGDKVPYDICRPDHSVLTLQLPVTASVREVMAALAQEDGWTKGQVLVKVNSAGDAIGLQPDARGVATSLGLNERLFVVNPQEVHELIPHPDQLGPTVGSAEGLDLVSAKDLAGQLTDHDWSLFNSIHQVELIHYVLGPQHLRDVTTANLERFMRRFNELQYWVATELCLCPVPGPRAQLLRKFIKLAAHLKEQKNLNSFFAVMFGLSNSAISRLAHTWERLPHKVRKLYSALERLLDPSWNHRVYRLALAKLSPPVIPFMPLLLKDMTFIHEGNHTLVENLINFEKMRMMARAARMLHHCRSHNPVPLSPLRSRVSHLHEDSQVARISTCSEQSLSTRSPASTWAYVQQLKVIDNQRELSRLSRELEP
Chain of Luciferin 4-monooxygenase (Photinus pyralis) (P08659 whole entry, looked up): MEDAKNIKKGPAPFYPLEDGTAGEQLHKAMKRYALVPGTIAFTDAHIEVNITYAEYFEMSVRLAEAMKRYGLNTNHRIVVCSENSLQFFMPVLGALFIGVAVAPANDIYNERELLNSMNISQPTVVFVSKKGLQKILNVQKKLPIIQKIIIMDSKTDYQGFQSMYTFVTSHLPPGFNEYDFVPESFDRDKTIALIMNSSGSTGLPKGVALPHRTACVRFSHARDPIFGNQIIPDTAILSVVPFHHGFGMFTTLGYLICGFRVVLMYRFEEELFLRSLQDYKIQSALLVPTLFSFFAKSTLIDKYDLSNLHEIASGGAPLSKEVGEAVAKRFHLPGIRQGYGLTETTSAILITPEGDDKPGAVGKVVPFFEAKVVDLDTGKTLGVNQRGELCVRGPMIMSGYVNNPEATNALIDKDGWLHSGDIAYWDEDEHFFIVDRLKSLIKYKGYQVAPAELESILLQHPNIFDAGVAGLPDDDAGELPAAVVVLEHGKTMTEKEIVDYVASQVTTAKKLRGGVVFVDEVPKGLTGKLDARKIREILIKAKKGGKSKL
Chain of Ubiquitin carboxyl-terminal hydrolase 1 (Homo sapiens) (O94782 whole entry, looked up): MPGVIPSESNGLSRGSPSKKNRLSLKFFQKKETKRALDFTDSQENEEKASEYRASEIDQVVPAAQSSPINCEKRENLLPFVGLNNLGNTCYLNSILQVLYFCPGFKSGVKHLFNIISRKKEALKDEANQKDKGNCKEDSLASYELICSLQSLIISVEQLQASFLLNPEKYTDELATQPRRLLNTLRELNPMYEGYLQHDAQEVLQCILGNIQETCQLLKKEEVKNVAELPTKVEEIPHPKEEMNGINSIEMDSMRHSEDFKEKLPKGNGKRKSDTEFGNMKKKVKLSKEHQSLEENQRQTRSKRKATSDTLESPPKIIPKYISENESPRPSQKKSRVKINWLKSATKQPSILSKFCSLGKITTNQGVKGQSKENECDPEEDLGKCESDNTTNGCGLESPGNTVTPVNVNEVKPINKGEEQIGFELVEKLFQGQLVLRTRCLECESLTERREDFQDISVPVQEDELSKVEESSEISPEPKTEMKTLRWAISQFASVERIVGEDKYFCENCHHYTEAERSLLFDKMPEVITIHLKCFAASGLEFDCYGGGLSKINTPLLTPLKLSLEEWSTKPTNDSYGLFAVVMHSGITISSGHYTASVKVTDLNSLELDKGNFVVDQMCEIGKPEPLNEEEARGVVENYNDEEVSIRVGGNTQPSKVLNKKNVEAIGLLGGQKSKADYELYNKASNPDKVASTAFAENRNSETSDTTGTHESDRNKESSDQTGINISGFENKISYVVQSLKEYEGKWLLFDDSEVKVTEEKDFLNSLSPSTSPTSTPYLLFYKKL
Chain of Cytochrome P450 3A4 (Homo sapiens) (P08684 whole entry, looked up): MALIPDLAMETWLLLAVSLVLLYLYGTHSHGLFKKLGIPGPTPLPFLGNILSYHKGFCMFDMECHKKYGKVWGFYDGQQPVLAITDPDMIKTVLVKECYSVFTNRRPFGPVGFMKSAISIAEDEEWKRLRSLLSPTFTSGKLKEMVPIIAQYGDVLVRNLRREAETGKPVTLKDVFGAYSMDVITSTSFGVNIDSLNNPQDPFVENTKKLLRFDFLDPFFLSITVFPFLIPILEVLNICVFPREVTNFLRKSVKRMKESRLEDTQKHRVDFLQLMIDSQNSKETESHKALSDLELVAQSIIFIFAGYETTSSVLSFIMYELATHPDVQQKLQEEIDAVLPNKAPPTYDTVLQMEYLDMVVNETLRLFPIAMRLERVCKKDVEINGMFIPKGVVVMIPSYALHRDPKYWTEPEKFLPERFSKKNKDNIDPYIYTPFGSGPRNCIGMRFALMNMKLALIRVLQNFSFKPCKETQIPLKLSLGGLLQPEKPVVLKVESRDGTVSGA

For the molecule `CCOc1ccccc1C(=O)N(Cc1cccs1)c1ccc(Cl)cc1`, the Potency entry in [1], in test [2], in [3], in test [4] and in test [5] was “inactive” throughout.

For `COc1ccc(C(C)=NNc2ccc([N+](=O)[O-])cc2S(=O)(=O)Nc2ccccc2C(=O)O)c(OC)c1`, the Potency result in [1], in test [2], in test [4] and in [5] was “inactive” throughout. Also, in test [3], the Potency is 75.7 µM (active).

Turning to `NCC1O[C@@H](OC2C(N)C[C@H](N)[C@@H](O[C@H]3OC(CO)C(O)C(N)C3O)C2O)C(N)C(O)C1O` (stereo not given in full), the Potency entry in test [6], in [7], in test [8], in test [9] and in test [10] was “inactive” in each case.
